Test results reported in PubChem BioAssay.
Several values for one entry are separate records, joined by “and”; a condition that tells them apart may be missing. Equal entries are not always repeated. Results filed as inconclusive are left out. Activity calls are given as the source filed them.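 Rule for the calls, unless noted: active = percent response above a set limit, the screen-wide mean plus 3 SD (cut at about 130% in these data); inactive = the rest.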

What was measured:
[1] = yeast TOR pathway RPL19A-GFP modulators, primary screen, cell-based, S. cerevisiae, multiplex flow cytometry (AID 1862; in the data active = percent of DMSO control GFP below about 86%;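 note: lower values mimic rapamycin by blocking the RPL19A rise seen in DMSO cells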); conditions: S. cerevisiae RPL19A-GFP strain, flow cytometry fluorescence, 3 h; at 10 µM; stronger effect = lower value
[2] = modulators of MEP2-GFP levels in yeast, primary screen, S. cerevisiae, multiplex flow cytometry (AID 1867;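 active = GFP response, as percent of the DMSO control, above the screen-wide mean plus 3 SD, about 139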;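 note: median GFP channel fluorescence of barcode-gated MEP2-GFP cells measured by flow cytometry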); conditions: S. cerevisiae MEP2-GFP strain, 3 h, at 10 µM, stronger effect = higher value, 100% means same as DMSO wells
[3] = modulators of CIT2-GFP expression in yeast, primary screen, S. cerevisiae, GFP fusion, multiplex flow cytometry (AID 1870); conditions: 3 h, at 10 µM, stronger effect = higher value;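 note: barcoded CIT2-GFP strain pooled with four other GFP strains with rapamycin as positive control; median GFP fluorescence per well over plate mean of DMSO wells so 100% = DMSO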
[4] = modulators of LAP4-GFP expression in yeast, primary screen, S. cerevisiae, multiplex flow cytometry (AID 1873;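 active = GFP signal, as percent of the solvent control, above the screen mean plus 3 SD, about 149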); conditions: 3 h, at 10 µM, stronger effect = higher value
[5] = modulators of AGP1-GFP expression in yeast TOR pathway, primary screen, cell-based, multiplex flow cytometry, S. cerevisiae (AID 1887;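 active = GFP signal above the screen-wide mean plus 3 SD, that is over about 124.5% of the solvent control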;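 note: AGP1-GFP fusion strain of S. cerevisiae within a five-strain barcoded multiplex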); conditions: 3 h, at 10 µM, stronger effect = higher value
[6] = inhibitors of CD8+ T cell-vesicle binding, pilot screen, LFA-1/ICAM-1 modulator project, MLPCN validation set, flow cytometry (AID 2523;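 active = response below a set limit, under 55% cells CD8-positive and vesicle-bound, and CD8 cells' 90th-percentile brightness under 279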;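 for vesicle binding response: mean PE anti-B7-1 fluorescence of CD8+ cells relative to row control; 100% = QL9-loaded vesicles with DMSO vehicle in the same plate row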); conditions: 2C mouse CD8+ T cells, at 7 µM, stronger effect = lower value; double positive events: measured here: CD8+/vesicle+ event percentage
[7] = target: Integrin beta-1 (Homo sapiens) + Integrin alpha-4 (Homo sapiens) (UniProt P13612+P05556); assay: inhibition of HUTS-21 binding to VLA-4, pilot screen, VLA-4 allosteric modulator project, U937 cells, HUTS-21 mAb, flow cytometry, validation set (AID 2674;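 active = inhibition above 50%, about 3 SD of the validation set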;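 note: antibody binding induced by the VLA-4 ligand LDV present at three times its Kd; 0% = LDV ligand with antibody and no compound and 100% = antibody without LDV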); conditions: HUTS-21 LIBS mAb binding, at 6.7 µM, stronger effect = higher value, binding induced by LDV ligand
Chain of Integrin beta-1 (Homo sapiens) + Integrin alpha-4 (Homo sapiens) (P05556 whole entry, looked up): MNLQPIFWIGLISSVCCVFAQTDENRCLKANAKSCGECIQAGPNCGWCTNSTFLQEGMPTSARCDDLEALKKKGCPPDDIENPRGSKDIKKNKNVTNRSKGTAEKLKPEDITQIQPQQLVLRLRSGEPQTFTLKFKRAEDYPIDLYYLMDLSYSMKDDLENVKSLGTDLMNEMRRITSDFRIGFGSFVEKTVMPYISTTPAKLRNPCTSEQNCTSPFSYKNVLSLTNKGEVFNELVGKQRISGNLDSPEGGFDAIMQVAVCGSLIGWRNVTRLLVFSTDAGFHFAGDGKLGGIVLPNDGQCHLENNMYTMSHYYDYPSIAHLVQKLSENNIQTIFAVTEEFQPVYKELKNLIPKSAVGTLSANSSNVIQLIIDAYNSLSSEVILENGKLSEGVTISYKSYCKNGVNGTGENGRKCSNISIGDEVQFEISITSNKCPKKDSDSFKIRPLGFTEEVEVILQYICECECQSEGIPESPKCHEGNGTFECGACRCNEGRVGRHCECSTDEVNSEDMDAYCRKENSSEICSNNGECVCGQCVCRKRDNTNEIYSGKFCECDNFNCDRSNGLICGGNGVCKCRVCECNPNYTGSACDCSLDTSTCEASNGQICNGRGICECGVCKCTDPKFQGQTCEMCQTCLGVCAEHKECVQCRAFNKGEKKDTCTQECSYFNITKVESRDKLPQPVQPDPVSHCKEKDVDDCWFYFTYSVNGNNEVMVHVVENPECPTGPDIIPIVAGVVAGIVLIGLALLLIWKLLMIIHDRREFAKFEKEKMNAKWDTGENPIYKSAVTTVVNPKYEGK
Chain of Integrin beta-1 (Homo sapiens) + Integrin alpha-4 (Homo sapiens) (P13612 whole entry, looked up): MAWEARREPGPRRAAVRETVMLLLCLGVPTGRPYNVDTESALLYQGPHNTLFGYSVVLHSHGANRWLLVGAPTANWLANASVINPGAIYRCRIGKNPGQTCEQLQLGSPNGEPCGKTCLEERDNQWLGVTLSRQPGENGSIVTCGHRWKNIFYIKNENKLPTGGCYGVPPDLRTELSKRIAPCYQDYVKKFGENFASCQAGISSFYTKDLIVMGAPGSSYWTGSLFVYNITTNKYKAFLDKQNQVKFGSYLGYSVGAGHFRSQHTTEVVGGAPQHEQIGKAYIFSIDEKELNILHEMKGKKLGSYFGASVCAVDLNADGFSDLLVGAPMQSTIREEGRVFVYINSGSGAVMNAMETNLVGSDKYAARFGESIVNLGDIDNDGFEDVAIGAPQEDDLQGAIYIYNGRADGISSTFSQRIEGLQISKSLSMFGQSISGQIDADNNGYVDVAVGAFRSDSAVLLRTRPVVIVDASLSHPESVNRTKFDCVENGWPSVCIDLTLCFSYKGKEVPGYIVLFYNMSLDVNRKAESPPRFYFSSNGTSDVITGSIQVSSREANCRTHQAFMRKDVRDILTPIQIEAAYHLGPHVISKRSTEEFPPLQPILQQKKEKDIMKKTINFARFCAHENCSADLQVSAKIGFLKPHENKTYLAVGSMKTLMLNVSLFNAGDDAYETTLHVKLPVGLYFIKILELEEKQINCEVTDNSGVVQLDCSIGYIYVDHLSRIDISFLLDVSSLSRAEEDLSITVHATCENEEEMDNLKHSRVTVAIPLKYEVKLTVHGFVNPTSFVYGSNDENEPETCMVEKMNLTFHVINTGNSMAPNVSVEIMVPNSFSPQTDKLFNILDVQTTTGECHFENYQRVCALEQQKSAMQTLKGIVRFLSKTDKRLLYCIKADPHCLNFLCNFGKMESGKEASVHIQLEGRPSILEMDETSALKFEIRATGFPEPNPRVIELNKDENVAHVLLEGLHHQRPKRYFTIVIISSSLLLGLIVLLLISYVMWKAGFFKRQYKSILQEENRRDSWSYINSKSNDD

[8] = superoxide lowering in aged yeast cells, pilot screen, validation compound set (AID 2706;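 active = superoxide response below 65% of plate, a cut near 3 SD across the whole screen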;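 note: yeast exposed to compound for one week at 30 degrees C before staining; 100% = mean of all compound wells on the same plate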); conditions: S. cerevisiae aging, superoxide DHE fluorescence; at 10 µM; stronger effect = lower value
[9] = target: Beta-adrenergic receptor kinase 1 (Homo sapiens) (UniProt P25098); assay: GRK2 binders displacing RNA aptamer, biochemical, validation, human GRK2, bead flow cytometry (AID 488806;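 active = aptamer binding inhibition above 30%, about 3 SD of noise from non-fluorescent compounds; inactive = inhibition at or below 30%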); conditions: bead-bound GRK2, FAM-aptamer displacement, at 10 µM, stronger effect = higher value
Chain of Beta-adrenergic receptor kinase 1 (Homo sapiens) (P25098 whole entry, looked up): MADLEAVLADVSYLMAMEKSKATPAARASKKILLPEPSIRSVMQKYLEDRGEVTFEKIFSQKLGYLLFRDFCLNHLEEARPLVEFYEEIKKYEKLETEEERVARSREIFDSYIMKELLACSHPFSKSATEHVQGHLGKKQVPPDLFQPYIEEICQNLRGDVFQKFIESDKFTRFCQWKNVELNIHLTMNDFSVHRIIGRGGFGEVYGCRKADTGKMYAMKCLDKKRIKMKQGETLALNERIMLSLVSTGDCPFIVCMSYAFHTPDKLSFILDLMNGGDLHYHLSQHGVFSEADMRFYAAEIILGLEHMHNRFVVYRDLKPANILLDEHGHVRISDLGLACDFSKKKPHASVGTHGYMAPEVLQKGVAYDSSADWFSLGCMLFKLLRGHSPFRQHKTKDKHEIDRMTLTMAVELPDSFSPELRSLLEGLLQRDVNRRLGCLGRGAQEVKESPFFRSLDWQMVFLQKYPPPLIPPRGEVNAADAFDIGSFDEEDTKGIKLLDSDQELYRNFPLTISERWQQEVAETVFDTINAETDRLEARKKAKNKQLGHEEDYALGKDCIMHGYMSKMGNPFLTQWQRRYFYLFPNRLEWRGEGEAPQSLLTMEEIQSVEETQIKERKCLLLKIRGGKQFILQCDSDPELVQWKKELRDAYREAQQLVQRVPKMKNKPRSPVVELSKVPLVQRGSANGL

[10] = target: Beta-2 adrenergic receptor (Homo sapiens) (UniProt P07550); assay: beta2AR agonists driving receptor internalization, pilot screen, cell-based, FAP fluorogen, flow cytometry, validation set (AID 504459;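 active = percent response above 42, roughly 3 SD of non-fluorescent test compounds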;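 note: agonist-driven loss of surface beta2AR via internalization measured by FAP dye flow cytometry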); conditions: Am2.2-beta2AR cells, FAP surface receptor flow cytometry; at 10 µM; stronger effect = higher value
Chain of Beta-2 adrenergic receptor (Homo sapiens) (P07550 whole entry, looked up): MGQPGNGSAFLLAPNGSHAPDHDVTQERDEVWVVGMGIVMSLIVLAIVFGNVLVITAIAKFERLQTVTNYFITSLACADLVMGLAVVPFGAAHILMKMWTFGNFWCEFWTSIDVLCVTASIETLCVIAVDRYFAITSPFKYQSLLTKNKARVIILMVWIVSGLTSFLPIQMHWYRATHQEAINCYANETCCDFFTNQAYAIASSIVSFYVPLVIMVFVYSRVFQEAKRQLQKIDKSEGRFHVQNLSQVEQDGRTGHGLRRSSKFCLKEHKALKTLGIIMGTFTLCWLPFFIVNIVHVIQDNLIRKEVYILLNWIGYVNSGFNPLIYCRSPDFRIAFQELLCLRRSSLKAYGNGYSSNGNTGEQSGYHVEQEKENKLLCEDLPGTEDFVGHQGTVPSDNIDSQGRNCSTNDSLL

[11] = target: AP-2 complex subunit beta (Homo sapiens) (UniProt P63010); assay: inhibitors of arrestin peptide binding to AP2, pilot screen, biochemical, validation set, GST-AP2 beads, flow cytometry (AID 504541;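 active = inhibition above 54%, about 3 SD of non-fluorescent compounds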;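 note: AP2 carries R879A mutation and is captured from E. coli lysate; bead-bound FITC arrestin peptide fluorescence measuring arrestin peptide binding to AP2; 0% = DMSO wells and 100% = excess unlabeled arrestin peptide control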); conditions: FITC arrestin peptide, at 10 µM, stronger effect = higher value, AP2 beta2 appendage fragment, R879A mutant
Chain of AP-2 complex subunit beta (Homo sapiens) (P63010 whole entry, looked up, the tested form may be a part, one chain of several): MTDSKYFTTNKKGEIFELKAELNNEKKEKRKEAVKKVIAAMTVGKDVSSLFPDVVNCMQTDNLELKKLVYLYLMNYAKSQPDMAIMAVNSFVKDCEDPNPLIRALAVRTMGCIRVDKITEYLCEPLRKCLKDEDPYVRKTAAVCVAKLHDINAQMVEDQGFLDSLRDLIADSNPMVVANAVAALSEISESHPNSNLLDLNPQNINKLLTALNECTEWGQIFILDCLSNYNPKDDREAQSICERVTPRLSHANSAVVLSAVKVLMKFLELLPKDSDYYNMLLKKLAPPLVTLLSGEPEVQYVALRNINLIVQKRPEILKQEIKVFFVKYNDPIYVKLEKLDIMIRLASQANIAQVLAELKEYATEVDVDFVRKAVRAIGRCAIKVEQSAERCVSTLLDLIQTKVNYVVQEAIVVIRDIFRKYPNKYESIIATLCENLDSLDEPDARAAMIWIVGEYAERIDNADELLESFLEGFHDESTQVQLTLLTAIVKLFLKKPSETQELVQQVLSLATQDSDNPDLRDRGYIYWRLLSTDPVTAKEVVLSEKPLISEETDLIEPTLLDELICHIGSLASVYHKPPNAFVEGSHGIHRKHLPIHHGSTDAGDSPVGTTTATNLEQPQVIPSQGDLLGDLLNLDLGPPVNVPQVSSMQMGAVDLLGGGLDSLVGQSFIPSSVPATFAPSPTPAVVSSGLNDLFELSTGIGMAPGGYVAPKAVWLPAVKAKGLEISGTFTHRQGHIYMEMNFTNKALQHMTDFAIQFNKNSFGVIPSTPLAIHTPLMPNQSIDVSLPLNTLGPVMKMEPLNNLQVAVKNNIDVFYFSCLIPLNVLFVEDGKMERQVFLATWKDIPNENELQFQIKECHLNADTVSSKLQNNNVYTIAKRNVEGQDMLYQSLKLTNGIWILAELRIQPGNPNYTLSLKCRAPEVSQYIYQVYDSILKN

[12] = yeast V-ATPase proton transport modulators, S. cerevisiae, pHLuorin, HTS validation (AID 504600; in the data active = response above about 15%;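 note: plate controls were DMSO for no effect and reference compound for full effect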); conditions: S. cerevisiae pHLuorin cytosolic pH, at 10 µM, stronger effect = higher value
[13] = system: anti-desmoglein-3 scFv antibody binding to human DSG3; assay: inhibitors of anti-DSG3 scFv binding to DSG3, pilot screen, biochemical, validation compound set, bead-based, flow cytometry (AID 588368;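 active = binding below the plate cutoff, the plate median minus 3 SD, with a reading above zero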;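 note: signal is the median channel fluorescence of bead-bound GFP antibody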); conditions: Protein G beads, DSG3-Fc, scFv-GFP binding, at 10 µM, stronger effect = lower value
[14] = inhibitors of fungal efflux pumps CDR1, CDR2, MDR1, pilot screen, validation compound set, multiplex, phenotypic (AID 588506;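 active = efflux inhibition above 0.42, the validation set average plus 4 SD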;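 note: Nile Red retained in cells so higher fluorescence means more efflux inhibition; 0 = negative control wells and 1 = enniatin B 25 µM full block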); conditions: S. cerevisiae pump-expressing triplex, Nile Red efflux flow cytometry; at 10 µM; stronger effect = higher value; the pumps come from Candida albicans
[15] = target: ATP-binding cassette sub-family B member 6 (Homo sapiens) (UniProt Q9NP58); assay: ABCB6 transporter inhibitors, pilot screen, K562-ABCB6 cells, flow cytometry, validation set (AID 588550;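 active = inhibition above the screen-wide mean plus 3 SD, about 51%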;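 note: 0% = DMSO wells and 100% = benzethonium chloride 70 µM positive control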); conditions: K562-ABCB6 porphyrin accumulation, 1 h, at 10 µM, stronger effect = higher value
Chain of ATP-binding cassette sub-family B member 6 (Homo sapiens) (Q9NP58 whole entry, looked up): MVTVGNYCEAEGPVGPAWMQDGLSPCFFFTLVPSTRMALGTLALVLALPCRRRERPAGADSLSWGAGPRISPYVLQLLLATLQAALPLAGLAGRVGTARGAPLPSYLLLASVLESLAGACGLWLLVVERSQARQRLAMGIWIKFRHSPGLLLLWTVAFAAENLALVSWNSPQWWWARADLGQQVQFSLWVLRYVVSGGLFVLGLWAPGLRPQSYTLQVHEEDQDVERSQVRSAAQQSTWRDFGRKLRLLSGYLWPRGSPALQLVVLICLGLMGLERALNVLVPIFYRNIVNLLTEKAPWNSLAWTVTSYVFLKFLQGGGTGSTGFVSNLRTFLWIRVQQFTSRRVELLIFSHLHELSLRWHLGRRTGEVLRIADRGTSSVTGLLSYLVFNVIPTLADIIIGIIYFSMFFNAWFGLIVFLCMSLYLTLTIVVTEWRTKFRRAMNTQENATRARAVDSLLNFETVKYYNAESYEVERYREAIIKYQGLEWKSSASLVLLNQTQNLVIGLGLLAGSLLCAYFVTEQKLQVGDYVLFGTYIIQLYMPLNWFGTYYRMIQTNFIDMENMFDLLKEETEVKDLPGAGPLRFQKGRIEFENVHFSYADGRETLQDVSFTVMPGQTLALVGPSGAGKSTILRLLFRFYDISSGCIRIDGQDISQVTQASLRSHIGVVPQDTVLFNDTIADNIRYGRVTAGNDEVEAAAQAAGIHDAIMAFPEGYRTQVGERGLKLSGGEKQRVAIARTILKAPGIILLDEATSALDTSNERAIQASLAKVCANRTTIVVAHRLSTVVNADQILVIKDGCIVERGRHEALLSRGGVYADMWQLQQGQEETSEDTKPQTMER

[16] = promoters of myeloid differentiation in arrested cells, primary screen, cell-based, GFP/MAC1 double positive, flow cytometry, validation set (AID 588685;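 active = differentiation response of at least 50%, scaled between solvent and reference control, from cells with both markers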;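 note: compound exposure lasts four days before antibody staining and flow analysis; 0% = DMSO wells and 100% = 5 µM fulvestrant positive control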); conditions: ER-HoxA9 marrow cells, stronger effect = higher value, normalized: vehicle 0, fulvestrant 100

Row | Compound | percent of DMSO control GFP [1] | GFP response vs DMSO [2] | percent response of DMSO control [3] | GFP response vs DMSO [4] | GFP response, % of DMSO [5] | double positive events [6] | vesicle binding response [6] | inhibition [7] | superoxide response (% of plate) [8] | aptamer binding inhibition [9] | response [10] | inhibition [11] | response [12] | binding (% of control) [13] | efflux inhibition (fraction of control) [14] | inhibition [15] | differentiation response [16]
1 | CCO/C([O-])=N/c1c[n+](N2CCOCC2)no1 | 99.8% (inactive) | 97.7% (inactive) | 103% (inactive) | 110% (inactive) | 106% (inactive) | 64.1% | 237% (inactive) | -18.5% (inactive) | 115% (inactive) | -1% (inactive) | 9.37% (inactive) | -14.8% (inactive) | 0.46% (inactive) | 100% (inactive) | 0 (inactive) | -4% (inactive) | -0.18% (inactive)
2 | Nc1ccc(C(=O)O)c(O)c1 | 102% (inactive) | 106% (inactive) and 107% (inactive) | 99.7% (inactive) and 96.7% (inactive) | 100% (inactive) and 111% (inactive) | 104% (inactive) and 106% (inactive) | 61.7% and 60.8% | 199% (inactive) and 232% (inactive) | -2.43% (inactive) and 6.4% (inactive) | 95.4% (inactive) and 103% (inactive) | 5% (inactive) and 4% (inactive) | -5.54% (inactive) and 8.67% (inactive) | -7.61% (inactive) and 3.32% (inactive) | -2.48% (inactive) and -0.83% (inactive) | 103% (inactive) and 100% (inactive) | 0.28 (inactive) and -0.03 (inactive) | 3% (inactive) and 8% (inactive) | -7.5% (inactive) and -31.2% (inactive)
3 | Cc1ccc2c(c1)C(CCN)C(=O)N2Cc1ccccc1 (stereo not given) | 102% (inactive) | 104% (inactive) | 109% (inactive) | 96% (inactive) | 101% (inactive) | 66.6% | 234% (inactive) | -6.68% (inactive) | 106% (inactive) | -4% (inactive) | -2.03% (inactive) | 8.79% (inactive) | 0.57% (inactive) | 94.5% (inactive) | -0.14 (inactive) | 1% (inactive) | -2.69% (inactive)
4 | COc1ccc(C2OC(=O)Cc3cc(OC)c(OC)cc32)cc1 (stereo not given) | 90.6% (inactive) | 127% (inactive) | 91.3% (inactive) | 82.5% (inactive) | 88% (inactive) | 63.4% | 177% (inactive) | -6.15% (inactive) | 94.5% (inactive) | 2% (inactive) | -3.02% (inactive) | -4.51% (inactive) | -1.1% (inactive) | 103% (inactive) | -0.38 (inactive) | 7% (inactive) | 3.28% (inactive)
5 | C=CCC1(O)C(=O)N2C(=C1C(=O)N1CCOCC1)c1ccccc1CC2(C)C (stereo not given) | 99.4% (inactive) | 108% (inactive) | 101% (inactive) | 95.3% (inactive) | 99.9% (inactive) | 55.4% | 38.1% (inactive) | -2.53% (inactive) | 111% (inactive) | 1% (inactive) | -4.96% (inactive) | 23.5% (inactive) | -6.09% (inactive) | 95.5% (inactive) | 0.24 (inactive) | -7% (inactive) | 0.24% (inactive)
6 | COc1ccc(NC(=O)C2OC3OC(C)(C)OC3C3OC(C)(C)OC23)cc1 (stereo not given) | 98.9% (inactive) | 98.6% (inactive) | 98.3% (inactive) | 106% (inactive) | 119% (inactive) | 63.5% | 203% (inactive) | 13.4% (inactive) | 103% (inactive) | 5% (inactive) | -8.79% (inactive) | -12.6% (inactive) | 1.13% (inactive) | 106% (inactive) | -0.04 (inactive) | 5% (inactive) | 0.92% (inactive)
7 | Clc1cc(-c2ccc(/C=N/n3cnnc3)o2)ccc1Br | 100% (inactive) | 103% (inactive) | 102% (inactive) | 114% (inactive) | 99.9% (inactive) | 56.6% | 130% (inactive) | -3.77% (inactive) | 97% (inactive) | -5% (inactive) | -6.37% (inactive) | 0.75% (inactive) | 3.36% (inactive) | 98.8% (inactive) | -0.36 (inactive) | -9% (inactive) | -4.57% (inactive)
8 | CCOc1ccc(OCCSc2nc3ccccc3[nH]2)cc1 | 98.2% (inactive) | 98.5% (inactive) | 101% (inactive) | 108% (inactive) | 83.3% (inactive) | 60.3% | 186% (inactive) | 16% (inactive) | 107% (inactive) | 4% (inactive) | -17.3% (inactive) | -5.21% (inactive) | 1.04% (inactive) | 98.7% (inactive) | 0.05 (inactive) | 3% (inactive) | -7.2% (inactive)
9 | COc1ccc(S(N)(=O)=O)cc1C(N)=O | 100% (inactive) | 105% (inactive) | 97.8% (inactive) | 101% (inactive) | 97% (inactive) | 62% | 195% (inactive) | -0.45% (inactive) | 106% (inactive) | 0% (inactive) | 1.47% (inactive) | 13.4% (inactive) | -1.59% (inactive) | 91.1% (inactive) | 0.02 (inactive) | 11% (inactive) | -4.64% (inactive)
10 | CN1C(C(=O)Nc2ccccn2)=C(O)c2sccc2S1(=O)=O | 102% (inactive) | 97.7% (inactive) | 105% (inactive) | 93.7% (inactive) | 102% (inactive) | 63.2% | 168% (inactive) | -2.43% (inactive) | 113% (inactive) | -6% (inactive) | 4.21% (inactive) | 6.73% (inactive) | 4.48% (inactive) | 96% (inactive) | 0.035 (inactive) | 9% (inactive) | 4.2% (inactive)
